An excerpt weighted towards active compounds, which were near 3.2% of everything screened.
Tau FP inhib = blocks human tau fibril formation measured by polarization | hit rate 0.39% among 280,000 | P10636 | K18 P301L tau heparin fibrillization, Alexa594 FP, 6 h | Potency, µM (doses to about 57.7 µM), most hits filed as inhibitors; further: nearly all actives have a fitted effect of over 55% in size
Target sequence (P10636 561-689 P618L limits assumed): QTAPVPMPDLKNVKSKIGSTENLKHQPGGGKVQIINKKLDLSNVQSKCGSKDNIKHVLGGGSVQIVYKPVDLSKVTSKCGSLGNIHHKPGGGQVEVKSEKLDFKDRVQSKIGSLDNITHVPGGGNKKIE
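K18 P301L tau (15 uM unlabeled/0.24 uM Alexa 594-labeled, final) + compound + heparin 20 uM final; 100 mM NaOAc pH 7; 6 hr 37 C; ThT 30 uM final added, 1 hr RT; FP ex 555/em 632 nm.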
TRb-SRC2 inh = disrupts binding of human TR beta to SRC2. P10828. TRbeta-SRC2 peptide binding, fluorescence polarization; receptor liganded with 1 µM T3. Potency, µM (highest dose often 106 µM), actives largely listed as inhibitors. hit rate 0.065% among 280,000. AID 1469; further: nearly all actives have a fitted effect of over 50% in size
Target sequence (P10828 whole entry, looked up): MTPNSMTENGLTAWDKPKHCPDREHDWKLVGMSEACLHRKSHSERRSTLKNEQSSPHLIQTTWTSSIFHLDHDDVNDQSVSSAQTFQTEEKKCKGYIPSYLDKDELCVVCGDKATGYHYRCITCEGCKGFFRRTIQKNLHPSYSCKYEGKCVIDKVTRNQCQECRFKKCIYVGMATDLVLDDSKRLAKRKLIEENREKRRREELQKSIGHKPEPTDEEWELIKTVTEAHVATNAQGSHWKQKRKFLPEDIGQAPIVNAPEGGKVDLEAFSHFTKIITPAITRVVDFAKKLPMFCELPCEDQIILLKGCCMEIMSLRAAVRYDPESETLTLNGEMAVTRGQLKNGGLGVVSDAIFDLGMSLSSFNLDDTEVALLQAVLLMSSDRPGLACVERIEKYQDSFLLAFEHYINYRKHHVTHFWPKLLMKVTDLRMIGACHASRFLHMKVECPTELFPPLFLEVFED
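Read-out is fluorescence polarization (555 nm excitation, 632 nm emission) of a Texas Red SRC2 coactivator peptide; loss of signal reflects blocked binding to human TRb ligand-binding domain in the presence of 1 uM T3.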
TR SRC2 fluor cs = Texas Red fluorescence interference in TRb-SRC2 counter-screen; TRb/SRC2 Texas Red total fluorescence interference; Potency, µM (top dose mostly 106 µM); hit rate 0.29% among 280,000; AID 1479; active means well fitted curve in either direction with a large enough effect; inconclusive means small, poorly fitted or top-dose-only effect
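Human TRb ligand-binding domain at 0.6 uM with 20 nM Texas Red SRC2 peptide in Tris buffer containing 1 uM T3 and 5% DMSO, incubated with compound 5 h at ambient temperature. Total fluorescence (555/632 nm) calculated as parallel + 2 × perpendicular.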
Tau fluor cs = counter-screen for tau fibril formation inhibitors | tau K18 P301L Alexa594 fluorescence, heparin fibrillization | Potency, µM (doses to about 57.7 µM) | hit rate 0.93% among 280,000; further: nearly all actives have a fitted effect of over 55% in size
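Human K18 P301L tau (15 uM unlabeled plus 0.24 uM Alexa 594-labeled, final) in 100 mM sodium acetate pH 7 was mixed with compound and 20 uM heparin and incubated 6 hr at 37 C.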
RGS12 GoLoco inh = inhibitors of human Gai1-RGS12 GoLoco interaction (red fluorophore). Gai1:RGS12 GoLoco peptide FP, rhodamine, 10 min. Potency, µM (series often up to 61.6 µM), usual class: inhibitors. hit rate 0.44% among 230,000; active means well fitted inhibition curve with a large enough effect, not every such curve was filed as active; inactive means no such curve, though single readings can be large or run the other way; further: nearly all actives have a fitted effect of over 30% in size
Tau fibril ThT = blocks human tau fibril formation measured by thioflavin T; Potency, µM (series often up to 57.4 µM), most hits filed as inhibitors; P10636; hit rate 2.1% among 270,000; recombinant tau K18 P301L (four-repeat tau fragment), heparin-induced fibrillization, ThT fluorescence; further: nearly all actives have a fitted effect of over 55% in size
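Aggregation was driven by heparin (20 uM final) acting on recombinant tau […] bearing P301L in 100 mM sodium acetate pH 7; fibrils were detected with Thioflavin T.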
A number is an active result; i = inactive; ? = inconclusive; nt = no result shown; ! = a repeat was not active; [ ] = another dose, or the depositor's remark. Unless noted, the call rests on the fitted dose curve; in most records, active means well fitted curve in the direction sought with a large enough effect; inconclusive means small, poorly fitted or top-dose-only effect, or another doubt; inactive means no such curve, though single readings can be large; an effect the other way counts as inactive or inconclusive.

SMILES | Tau FP inhib | TRb-SRC2 inh | TR SRC2 fluor cs | Tau fluor cs | RGS12 GoLoco inh | Tau fibril ThT
CCC(C)CC(C)CC(C)C(=O)/C=C(/O)C(C)CC(C)C/C=C/C(C)C(O)C(C)C(O)CC1CCC(C)(C)O1 (stereo unspecified) | nt | i | i | nt | nt | nt
COc1ccc(/C=c2\sc3nc(-c4ccccc4)c(-c4ccccc4)n3c2=O)cc1OC | ? | i | i | i | i | ?
CCOC(=O)c1ccc(Nc2ncnc3nc[nH]c23)cc1 | i | i | i | i | i | i
c1csc(-c2cn3ccc4ccccc4c3n2)c1 | i | i | i | i | i | 10µM
O=C(O)c1ccc(-c2nc(-c3ccc(Cl)c(Cl)c3)cs2)cc1 | i | i | i | i | i | i
Fc1cccc(-n2ncc3c2ncn2nc(Cc4ccccc4)nc32)c1 | i | i | i | i | nt | i
COc1cc(-c2nc(-c3ccccc3)c(-c3cccs3)[nH]2)cc(OC)c1O | i | i | i | 14µM[quencher] | i | ?
O=C(N/N=C/c1c[nH]c2ccccc12)c1[nH]c2ccc(Br)cc2c1-c1ccccc1 | i | i | i | 4µM[quencher] | i | ?
CCN(CCCc1ccccc1)CCCc1ccccc1 | i | i | i | i | 28µM! | i
CC(=O)c1ccc(NS(=O)(=O)c2ccc3[nH]c4c(c3c2)CCCCCC4)cc1 | ? | i | i | 10µM[quencher] | nt | i
CC(=O)c1ccc(NC(=O)Nc2sc3nc4n(c(=O)c3c2C)CCC(C)CC4)cc1 (stereo unspecified) | ? | i | i | 13µM[quencher] | nt | ?
Cc1nc(SCC(=O)c2cccc([N+](=O)[O-])c2)n[nH]1 | ? | i | i | i | i | 40µM
COc1cc(N/N=C(\C)c2ccc(N)cc2)nc(-c2ccccc2)n1 | i | i | i | 14µM[quencher] | i | 16µM
COc1ccc(Nc2nc(N/N=C/c3ccc(N(C)C)cc3)nc(C)c2[N+](=O)[O-])cc1 | i | i | i | 11µM[quencher] | i | 3.2µM
Cc1ccc(C2=Nc3ccccc3N=C(C(Cl)Cl)C2)cc1 | i | i | i | i | i | ?
O=Cc1cc(N=Nc2ccccc2Cl)ccc1O | ? | i | i | ? | i | 13µM
CCCCn1c(=O)c2[nH]c(C34CC5CC(CC3C5)C4)nc2n(CCCO)c1=O | ? | i | i | i | i | i
COc1ccc(OC)c(S(=O)(=O)Nc2ccc(O)c3ccccc23)c1 | ? | i | i | 28µM[quencher] | i | 25µM
CSCC[C@H](NC(=O)[C@@H](NC(=O)[C@H](CCC(=O)O)NC(=O)[C@H](CCSC)NC(=O)[C@H](CC(N)=O)NC(=O)[C@H](CCC(=O)O)NC(=O)[C@H](CC(N)=O)NC(=O)[C@H](CO)NC(=O)[C@H](C)N)[C@@H](C)O)C(=O)O | nt | i | ? | nt | nt | nt
CC(=O)[C@H]1CC[C@@H]2[C@]1(C)CC=C1[C@@]23C=C[C@]2(C[C@H](O)CC[C@@]12C)[C@H](C(=O)O)[C@@H]3C(=O)O | nt | nt | nt | nt | i[14.2 µM] | nt
COc1ccc(C2/C=C\CN(S(=O)(=O)CC34CCC(CC3=O)C4(C)C)CC(=O)N2Cc2ccc(F)cc2)cc1 (stereo unspecified) | nt | i | i | nt | nt | nt
COc1ccc(C2NC3=C(CCC3)C3(C#N)C4(N=C(N)C23C#N)OCCO4)cc1 (stereo unspecified) | i | i | i | i | i | ?
CC1C(=O)Nc2ccccc2N1C(=O)C1CC1 (stereo unspecified) | i | i | i | i | i | i
N#C/C(=C\c1ccc(-c2cccc([N+](=O)[O-])c2)o1)C(=O)Nc1nc(-c2cccs2)cs1 | i | i | i | ? | i | 2µM
COc1cccc(C(=O)NCCSc2c(-c3ccc(F)cc3)[nH]c3ccccc23)c1OC | i | i | i | 5µM[quencher] | nt | i
SMILES | Tau FP inhib | TRb-SRC2 inh | TR SRC2 fluor cs | Tau fluor cs | RGS12 GoLoco inh | Tau fibril ThT
O=C(CCc1ccccc1O)N/N=C/c1ccc(Sc2cccc3cccnc23)o1 | ? | i | i | 14.1µM[quencher] | i | i
O=C(O)C1=CC(=C(c2ccc(O)c(C(=O)O)c2)c2ccc(O)c(C(=O)O)c2)C=CC1=O | ? | ? | ? | ? | 2.82µM | 31.6µM
O=S(=O)(c1cccs1)N1CN(Cc2ccco2)c2nc3ccccc3nc21 | ? | ? | ? | ? | i | 22µM
COCC(=O)NCCSc1c(C)[nH]c2ccccc12 | i | i | i | i | i | i
Cc1cccc(C)c1OCc1nnc(NC(=O)CSc2ccc(Cl)cc2)s1 | ? | i | i | i | i | i
CCNc1nc(NCC)nc(N/N=C/c2ccc(N(C)C)cc2)n1 | i | i | i | i | i | ?
Cc1cccc(NCC(=O)N/N=C\c2cccc(Oc3ccccc3)c2)c1 | ? | i | i | ? | i | ?
COc1ccc(N2CSC3=C(C#N)C(c4cccs4)CC(=O)N3C2)cc1 (stereo unspecified) | 25µM | i | i | ? | i | 13µM
CCCCCCCCCCCCCCC/C=C/[C@@H](O)[C@H](NC(=O)CCCCCCCCCCCCC)OC (tested in a mixture with another compound) | i | i | i | i | i | i
Cn1ccc2cc(NC(=O)Nc3cccnc3)ccc21 | ? | i | i | 14.1µM[quencher] | i | ?
COc1cc(/C=C2\SC(N)=NC2=O)ccc1OCC(=O)Nc1ccc(C)cc1 | ? | i | i | i | i | ?
CCOc1ccc2[nH]c(=O)c(CN(Cc3ccco3)C(CC)c3nnnn3Cc3ccccc3)cc2c1 (stereo unspecified) | ? | i | i | i | i | 25.1µM
CC1CCC(C(C)C)C(P(=O)(c2ccccc2)c2ccccc2)C1 (stereo unspecified) | nt | i | i | nt | nt | nt
Cc1ccc(Cl)c2sc(NC(=O)CS(=O)(=O)c3ccc(Cl)cc3)nc12 | 11µM | i | i | ? | nt | i
CC1=C(C#N)C(c2cccnc2)C2=C(N1)c1ccccc1C2=O (stereo unspecified) | i | i | i | i | i | ?
O=C1c2cccnc2C(=O)N1Cc1ccccc1 | i | i | i | i | i | i
CCOc1ccc(S(=O)(=O)N/N=C2/CCCC(=O)C2)cc1 | i | i | i | i | i | i
CC(=O)Nc1cccc(-c2nnc(SCC(=O)c3ccc([N+](=O)[O-])cc3)o2)c1 | i | i | i | i | nt | ?
Cc1[nH][nH]c(=O)c1C(c1c(C)[nH][nH]c1=O)c1cn(C)c2ccccc12 | i | i | i | i | i | i
COc1cccc(NS(=O)(=O)c2ccc3[nH]c4c(c3c2)CCCCCC4)c1 | i | i | i | 7.1µM[quencher] | nt | i
Cc1cc(C(=O)NCc2cccs2)ccc1[N+](=O)[O-] | i | i | i | i | i | i
CC(C)(C[C@@]1(C)NC(=O)NC1=O)OCc1ccccc1 | nt | nt | nt | nt | i[14.2 µM] | nt
COc1cc(/C=C2\SC(c3ccc(C)cc3)=NC2=O)ccc1O | ? | i | i | ? | i | 14µM
CCO[Si](CCC#N)(OCC)OCC | nt | i | i | nt | nt | nt
O=C1CCCC2=C1C(c1cccc(O)c1)C1=C(N2)c2ccccc2C1=O (stereo unspecified) | i | i | i | i | i | ?
O=C(N/N=C/c1ccc(-c2ccccc2[N+](=O)[O-])o1)[C@H]1C[C@@H]1c1ccccc1 | ? | i | i | ? | i | 4.5µM

Screening results as filed in PubChem BioAssay.
